Compound activity: PubChem, National Center for Advancing Translational Sciences (NCATS)
Rows were chosen to be rich in hits. Some 7.3% of all compounds tested hit in one or more screens of this group.
FLuc counter – firefly luciferase modulation, counter-screen for miR-21 project; Potency, µM (titrated, usually from 57.5 µM), for the others: at the top dose activity change, negative = inhibition, actives largely listed as inhibitors; 360,000 compounds, 6.9% hits; AID 588342; purified FLuc, Km substrates, luminescence inhibition;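 also: plate controls were vehicle for no effect and reference inhibitor for full effect; nearly all actives have a fitted effect of over 55% in size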
Target sequence (P08659 whole entry, looked up): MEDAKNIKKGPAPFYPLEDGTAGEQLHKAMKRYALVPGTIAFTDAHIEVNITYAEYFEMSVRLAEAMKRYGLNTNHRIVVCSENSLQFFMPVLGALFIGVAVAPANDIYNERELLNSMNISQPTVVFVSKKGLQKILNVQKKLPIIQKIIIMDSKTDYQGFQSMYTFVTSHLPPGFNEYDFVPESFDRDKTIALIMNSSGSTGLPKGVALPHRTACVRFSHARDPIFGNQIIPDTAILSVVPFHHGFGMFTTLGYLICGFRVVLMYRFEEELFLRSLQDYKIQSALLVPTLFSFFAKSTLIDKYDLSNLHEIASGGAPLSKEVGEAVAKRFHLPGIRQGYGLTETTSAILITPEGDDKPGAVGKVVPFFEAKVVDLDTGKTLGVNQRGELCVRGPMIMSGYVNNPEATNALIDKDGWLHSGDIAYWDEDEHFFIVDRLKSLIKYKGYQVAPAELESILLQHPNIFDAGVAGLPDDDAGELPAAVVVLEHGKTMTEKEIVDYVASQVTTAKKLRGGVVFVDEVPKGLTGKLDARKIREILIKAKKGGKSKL
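Biochemical qHTS of compounds, final roughly 60 µM downward over six points, against 10 nM purified firefly luciferase using Km concentrations of substrates (10 uM D-luciferin, 10 uM ATP) in Tris acetate pH 7.5 buffer; luminescence output.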
Rab9 prom act – Rab9 promoter activation | Huh7 Rab9 promoter-luciferase reporter, luminescence, 24 h | Potency, µM (highest dose often 9.22 µM), inactives show at the highest dose activation, negative = inhibition, actives largely listed as activators | 320,000 compounds, 2.8% hits | AID 485297; also: % of control where 0% means no effect; nearly all actives have a fitted effect of over 60% in size
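Stable Rab9-luc Huh7, 1500 cells/well, 2 h settle; cmpd in DMSO, 24 h, 37 °C/5% CO2; luciferase reagent 10 min RT; luminescence.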
p53 reactivation – re-activators of mutant p53 | H1299 p53-A138V BP100-luciferase reporter, luminescence, 24 h | Potency, µM (titrated, usually from 92.2 µM), without a hit: top-dose activity change, positive = activation, actives largely listed as activators | 320,000 compounds, 0.063% hits; also: % of control where 0% means no effect; nearly all actives have a fitted effect of over 45% in size
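H1299 (p53-null), stable ts p53-A138V + BP100-Luc; 1000 cells/well, Opti-MEM/10% FBS; cpd 4 pt, 1:5; 24 h, 37 deg C, 5% CO2; detection reagent 10 min RT; luminescence.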
NPC1 prom act – NPC1 promoter activation; Huh7 NPC1 promoter luciferase reporter, 24 h; Potency, µM (highest dose often 9.22 µM), for inactives: at the highest dose activation, most hits filed as activators; 320,000 compounds, 2.4% hits; also: % of control where 0% means no effect; nearly all actives have a fitted effect of over 60% in size
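In 1536-well qHTS, Huh7 cells harboring an NPC1 promoter–luciferase construct received compound for 24 h; activation was quantified by luminescence following luciferase reagent addition.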
SMN2 splice enh – SMN2 splice variant enhancement; AID 1458; HEK293 SMN2-luciferase splicing reporter, luminescence, 30-36 h; Potency, µM (doses to about 46.1 µM), for the others: top-dose activity change, positive = activation, usual class: activators; 210,000 compounds, 2.8% hits; also: % of control where 0% means no effect; nearly all actives have a fitted effect of over 55% in size
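HEK293 cells carry an SMN2 minigene-luciferase reporter in which exon 7 inclusion puts luciferase in frame. Cells were seeded at 2000 cells/well, attached for 10-12 hours, then exposed to compounds for 30-36 hours at 37C before ONE-Glo luminescence.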
ELG1 genotoxic – inducers of genotoxicity in HEK293T ELG1-luciferase cells; HEK293T ELG1-luciferase reporter, luminescence, 16 h; Potency, µM (series often up to 46 µM), without a hit: top-dose activity change, positive = activation, hits mostly activators; 330,000 compounds, 1.3% hits; also: % of control where 0% means no effect; nearly all actives have a fitted effect of over 60% in size
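16 hr compound incubation (37 °C, 5% CO2) of HEK293T cells carrying luciferase-tagged ELG1; luciferase then measured by ONE-Glo luminescence after 30 min at RT.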
The depositor's hits bear a star; [ ] = dose if it differs, or a comment. Calls follow the shape of the dose curve; as a rule, active = well fitted curve in the direction sought with a large enough effect; inconclusive = small, poorly fitted or top-dose-only effect, or another doubt; inactive = no such curve, though single readings can be large; an effect the other way counts as inactive or inconclusive. Potency is read from the fitted curve at half-maximal effect.

How did O=C(Nc1nnc(C2CC2)s1)c1cccs1 do in these assays?
FLuc counter: inconclusive; Rab9 prom act: 3.16µM*; p53 reactivation: 28.8%; NPC1 prom act: 2.82µM*; ELG1 genotoxic: inconclusive

How did CC(C)(C)OC(=O)NCCC(=O)N/N=C/c1ccc2ncccc2c1 do in these assays?
FLuc counter: inconclusive; Rab9 prom act: 17.8%; p53 reactivation: 3.4%; NPC1 prom act: -2.4%; ELG1 genotoxic: 0.4%

Results for Cc1c(C(=O)NCC2CCCO2)oc2ccc(Br)cc12 (configuration not stated) ?
FLuc counter: inconclusive; Rab9 prom act: inconclusive; p53 reactivation: 10.6%; NPC1 prom act: 30.0%; ELG1 genotoxic: 23.1µM*

What do the screens show for `CC(C)Oc1ccc2c(=O)c(-c3ccccc3)coc2c1`?
FLuc counter: 1.69µM*; Rab9 prom act: 0.891µM*; p53 reactivation: 32.0%; NPC1 prom act: 0.794µM*; SMN2 splice enh: 3.16µM*; ELG1 genotoxic: 9.2µM*

Results for Cc1ccc(/C=N/NC(=O)CNC(=O)c2cccs2)o1 ?
FLuc counter: -2.7%; Rab9 prom act: 2.6%; p53 reactivation: -4.3%; NPC1 prom act: 0.2%; SMN2 splice enh: 0.9%; ELG1 genotoxic: 0.5%

How did CCCOc1ccc(C(=O)CCC(=O)OCC(=O)Nc2cccc(S(N)(=O)=O)c2)cc1 do in these assays?
FLuc counter: 10.7µM*; Rab9 prom act: -6.0%; p53 reactivation: 10.1%; NPC1 prom act: 0.1%; ELG1 genotoxic: 1.7%

What do the screens show for `O=C1SC(c2ccccc2)=C/C1=C\N1CCCCC1`?
FLuc counter: 19µM*; Rab9 prom act: 19.6%; p53 reactivation: 3.9%; NPC1 prom act: 18.0%; SMN2 splice enh: -8.0%; ELG1 genotoxic: 9.7%

How did Cc1oc2c(c(C)cc3oc(=O)c(CC(=O)NCc4ccc(F)cc4)c(C)c32)c1C do in these assays?
FLuc counter: 2.2%; SMN2 splice enh: 9.2%

What do the screens show for `CCC(C)N1C(=O)S/C(=C/c2ccc(N3CCOCC3)cc2C)C1=O` (configuration not stated)?
FLuc counter: 7.57µM*; Rab9 prom act: inconclusive; p53 reactivation: inconclusive; NPC1 prom act: inconclusive; SMN2 splice enh: -16.4%; ELG1 genotoxic: 15.2%

Results for CCCn1c(-c2ccc(F)cc2)nc2c(NCC(C)(C)CN(C)C)nc(C)nc21 ?
SMN2 splice enh: -7.2%

Results for COC(=O)c1ccc(C(=O)OC)c(NC(=O)c2cnn3c(C(F)F)cc(-c4ccccc4)nc23)c1 ?
FLuc counter: 0.2%

What do the screens show for `O=C(COc1ccccc1Cl)NC(=S)Nc1cccc(NC(=O)c2ccccc2Cl)c1`?
FLuc counter: inconclusive; Rab9 prom act: -1.5%; p53 reactivation: 2.5%; NPC1 prom act: 0.0%; SMN2 splice enh: inconclusive; ELG1 genotoxic: 0.2%

Results for O=C(O)c1cccc(N2C(=O)c3cccc4cccc(c34)C2=O)c1 ?
FLuc counter: -6.3%; Rab9 prom act: 1.0%; p53 reactivation: 5.7%; NPC1 prom act: -4.1%; ELG1 genotoxic: -1.7%

Results for O=C(N/N=C\c1ccc([N+](=O)[O-])s1)C1COc2ccccc2O1 (configuration not stated) ?
FLuc counter: 4.1%; Rab9 prom act: 1.12µM*; p53 reactivation: inconclusive; NPC1 prom act: inconclusive; ELG1 genotoxic: -14.1%

What do the screens show for `COCCCNc1ncnc2c1cnn2-c1ccc(C)cc1C`?
FLuc counter: -17.2%; Rab9 prom act: -5.6%; p53 reactivation: 20.6%; NPC1 prom act: 0.2%; SMN2 splice enh: 29.2%; ELG1 genotoxic: 4.2%

Results for O=C(NN=C1CCCC1)c1cc(-c2ccc(F)cc2)nc2ccccc12 ?
FLuc counter: -19.6%; Rab9 prom act: -7.8%; p53 reactivation: 5.0%; NPC1 prom act: -0.4%; SMN2 splice enh: 1.1%; ELG1 genotoxic: 6.7%

Results for Cc1ccc(SCC(=O)N=C2NC(=O)CS2)cc1 ?
FLuc counter: 15.1µM*; Rab9 prom act: 2.8%; p53 reactivation: 0.2%; NPC1 prom act: -15.0%; ELG1 genotoxic: 1.1%

What do the screens show for `Nc1ccc(-c2cc(-c3ccc(N)cc3)nc(-c3ccccc3)n2)cc1`?
FLuc counter: -2.7%; Rab9 prom act: -4.9%; p53 reactivation: 1.1%; NPC1 prom act: -1.3%; SMN2 splice enh: 2.1%; ELG1 genotoxic: -0.5%

How did c1ccc(-c2noc(CN3CCN(c4ccccc4)CC3)n2)cc1 do in these assays?
FLuc counter: 0.5%; Rab9 prom act: -7.3%; p53 reactivation: 2.0%; NPC1 prom act: 0.5%; SMN2 splice enh: -21.3%; ELG1 genotoxic: -0.8%

How did CN(CCC#N)C(=O)c1cc2c(s1)-c1ccccc1SC2 do in these assays?
FLuc counter: 10.7µM*; Rab9 prom act: 2.51µM*; p53 reactivation: 19.3%; NPC1 prom act: 2.24µM*; ELG1 genotoxic: inconclusive

What do the screens show for `Brc1ccccc1-n1nnc(-c2ccnc3ccccc23)n1`?
FLuc counter: 16.9µM*; Rab9 prom act: 18.5%; p53 reactivation: 6.7%; NPC1 prom act: 2.4%; ELG1 genotoxic: -0.4%

How did O=C(c1ccccc1)c1ccc(N2CCCC2)cc1 do in these assays?
FLuc counter: 6.75µM*; Rab9 prom act: 2.51µM*; p53 reactivation: inconclusive; NPC1 prom act: 3.16µM*; SMN2 splice enh: 25.1µM*; ELG1 genotoxic: 3.66µM*

Results for Cc1nn(-c2ccccc2)c(Cl)c1/C=N/NC(=O)c1ccc(CNc2ccccc2)o1 ?
FLuc counter: 2.13µM*; Rab9 prom act: 4.6%; p53 reactivation: 20.2%; NPC1 prom act: 15.4%; SMN2 splice enh: inconclusive; ELG1 genotoxic: 1.4%

What do the screens show for `Cc1ccc(S(=O)(=O)NC2=NCN(CC(=O)O)CN2)cc1`?
FLuc counter: 0.2%; Rab9 prom act: -5.7%; p53 reactivation: -7.1%; NPC1 prom act: -0.9%; ELG1 genotoxic: -3.1%

How did COC(=O)c1cccc(NC(=O)Nc2ccc(Cl)c(Cl)c2)c1 do in these assays?
FLuc counter: 15.1µM*; Rab9 prom act: 3.55µM*; p53 reactivation: 18.1%; NPC1 prom act: inconclusive; SMN2 splice enh: -26.8%; ELG1 genotoxic: 0.9%

How did Cc1ccc2nc(-c3ccc(NC(=O)CN4CCN(c5ccccn5)CC4)cc3)sc2c1 do in these assays?
FLuc counter: 10.7µM*; Rab9 prom act: inconclusive; p53 reactivation: 8.1%; NPC1 prom act: inconclusive; ELG1 genotoxic: inconclusive

How did COc1ccc(/C=C/c2nnc(NC(=O)COc3ccccc3)s2)cc1 do in these assays?
FLuc counter: -3.4%; Rab9 prom act: -1.2%; p53 reactivation: 19.5%; NPC1 prom act: 3.9%; ELG1 genotoxic: -0.5%

What do the screens show for `CC(C)N1C(=O)S/C(=C\c2ccc(-c3ccc(Cl)c(C(=O)O)c3)o2)C1=O`?
FLuc counter: 3.01µM*; Rab9 prom act: 0.398µM*; p53 reactivation: inconclusive; NPC1 prom act: 0.501µM*; ELG1 genotoxic: 1.16µM*
